Source: PubChem
A selection: hits, their analogues and other compounds. The true share with any hit is near 5.2%.
Coupling enz: inhibits coupling enzyme system, counter-screen for aldolase hits | coupling enzyme system counterscreen, AmpLite Red fluorescence | activity change, negative = inhibition, % at 58.2 µM, hits read low | 290,000 compounds, 0.67% hits | AID 2472; in the data active = activity change below about -30%; note: % is set by controls: 0 for no effect and ±100 for the full control effect
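Counterscreen of the coupled detection system alone, without aldolase: glyceraldehyde-3-phosphate coupling enzymes plus AmpLite Red readout. Compounds at 57.5 uM final, 10 min RT preincubation, 20 min RT reaction, fluorescence 525/598 nm.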
Sfp inh: inhibitors of Bacillus subtilis Sfp phosphopantetheinyl transferase; Q9F4F7; Biochemical Sfp PPTase activity, qHTS; Potency, µM, for the others: largest response in the series, negative = inhibition, most hits filed as inhibitors; 310,000 compounds, 3.5% hits;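 note: the enzyme is Sfp with the accession as filed and its product quenches rhodamine fluorescence; potency is the fitted concentration of half-maximal effect; 0% = enzyme reaction without inhibitor and -100% = no enzyme wells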
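Compounds were incubated with enzyme (final 15 nM) for 15 min at room temperature before substrate addition started the reaction. Fluorescence at 525 nm excitation, 598 nm emission was recorded immediately and after 30 minutes.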
Tau FP inhib: blocks human tau fibril formation measured by polarization. P10636. K18 P301L tau heparin fibrillization, Alexa594 FP, 6 h. Potency, µM (titrated, usually from 57.7 µM), for the others: at the highest dose activity, negative = inhibition, usual class: inhibitors. 280,000 compounds, 0.39% hits; note: potency is the fitted concentration of half-maximal effect; % is set by controls: 0 for no effect and ±100 for the full control effect; nearly all actives have a fitted effect of over 55% in size
Target sequence (P10636 561-689 P618L limits assumed): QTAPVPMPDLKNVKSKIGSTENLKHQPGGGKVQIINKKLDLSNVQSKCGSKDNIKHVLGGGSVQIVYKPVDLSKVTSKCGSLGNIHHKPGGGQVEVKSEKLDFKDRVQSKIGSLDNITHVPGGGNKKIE
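Recombinant K18 P301L […], labeled with Alexa 594 at 0.24 uM over 15 uM unlabeled; heparin inducer 20 uM final; 37 C, 6 hr; FP endpoint.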
Tau fibril ThT: tau fibrillization inhibition (ThT binding); AID 1460; P10636; 270,000 compounds, 2.1% hits; Potency, µM (highest dose often 57.4 µM), without a hit: top-dose activity, negative = inhibition, usual class: inhibitors; recombinant tau K18 P301L, heparin-induced fibrillization, ThT fluorescence; note: potency is the fitted concentration of half-maximal effect; % is set by controls: 0 for no effect and ±100 for the full control effect; nearly all actives have a fitted effect of over 55% in size
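Aggregation was driven by heparin (20 uM final) acting on recombinant tau […] bearing P301L in 100 mM sodium acetate pH 7; fibrils were detected with Thioflavin T.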
Tau fluor counter: counter-screen for tau fibril formation inhibitors; Potency, µM (highest dose often 57.7 µM), for inactives: at the top dose activity change, negative = decrease; tau K18 P301L Alexa594 fluorescence, heparin fibrillization; 280,000 compounds, 0.93% hits; note: potency is the fitted concentration of half-maximal effect; % is set by controls: 0 for no effect and ±100 for the full control effect; nearly all actives have a fitted effect of over 55% in size
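Human tau K18 P301L (15 uM unlabeled, 0.24 uM Alexa 594-labeled) in 100 mM sodium acetate pH 7 with 20 uM heparin, 6 hr at 37 C. ThT 30 uM added, 1 hr ambient; Alexa 594 FP and total fluorescence read at 555/632 nm.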
Tau TEM fibril: Blocks tau fibril formation, electron microscopy. shares compounds with Tau fibril ThT. recombinant tau K18 P301L fibrillization, TEM grading; hits give high values. fibril grade (0 = clumped fibrils, 4 = only tiny pieces) (test concentration not listed). 45 compounds, 70% hits. AID 1719;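 active = compounds whose electron micrographs showed tau fibrils broken into shorter filaments or fragments, graded high on fibril breakup; inconclusive = micrographs gave an unclear fibril picture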
tau fibril sed: inhibitors of human tau fibrillization, sedimentation test. shares compounds with Tau fibril ThT. recombinant tau K18 P301L (four-repeat tau fragment), sedimentation SDS-PAGE densitometry. inhibition, % at 100 µM. 110 compounds, 50% hits; in the data active = inhibition above about 40%; inconclusive = no clear call, values can overlap the other calls; inactive = below about 18%
* hit, by the source's call; u = inconclusive; x = no result given; [ ] = remark or other dose. Unless noted, calls come from the whole dose curve; as a rule, active = well fitted curve in the direction sought with a large enough effect; inconclusive = small, poorly fitted or top-dose-only effect, or another doubt; inactive = no such curve, though single readings can be large; an effect the other way counts as inactive or inconclusive.

SMILES | Coupling enz | Sfp inh | Tau FP inhib | Tau fibril ThT | Tau fluor counter | others
CC(C)(C)OC(=O)NCCCCC1=CC2=CC(=O)C(C)(OC(=O)C3CCCC3)C(=O)C2=CO1 (stereo not drawn) | 4.9 | -10.4% | -1.6% | -0.1% | -3.3%
O=c1c2cc(NC(=S)N3CCC(N4CCCCC4)CC3)ccc2nc2n1CCCCC2 | 0.6 | 79.4µM* | 0.0% | -1.0% | -7.4%
NC(=S)n1[nH]c(-c2ccc([N+](=O)[O-])cc2)c(N=Nc2ccc(Cl)cc2)c1=O | -1.0 | -17.8% | 9.2% | 3.98µM* | u
Cc1cc(C)c(C#N)c(Nc2ccccc2Cl)n1 | -0.3 | 5.1% | -7.9% | 3.9% | -5.9%
COc1ccccc1NC(=S)N=Nc1c(O)[nH]c2ccc(Br)cc12 | 0.4 | -16.2% | -1.7% | u | u
CN(C)C(=O)NC(NC(=S)Nc1ccccc1)C(Cl)(Cl)Cl (stereo not drawn) | 1.6 | 56.2µM* | u | -12.6% | -12.3%
O=C(Nc1ccc2nc(-c3ccco3)c(-c3ccco3)nc2c1)N1CCN(c2ccccn2)CC1 | -40.9* | 20µM* | 1.5% | 12.1% | 6.2%
O=C(Oc1cccc(C(=S)N2CCOCC2)c1)c1ccccc1 | 0.2 | 56.2µM* | x | x | x
Clc1ccc2nc(-c3ccc(Br)o3)c(Nc3ccc4c(c3)OCCO4)n2c1 | x | x | 3.2% | -2.5% | u
COc1ccc(-n2c(=O)c3sc4ccccc4c3n(C)c2=O)cc1 | x | x | -18.1% | -10.2% | -12.1%
O=C(CSc1ccc(-c2ccccc2)nn1)N1CCN(c2ccccc2)CC1 | -9.7 | 79.4µM* | -0.1% | -10.6% | -10.4%
CN1CCc2nc3sc(C(=O)Nc4c(F)cccc4F)c(N)c3cc2C1 | x | x | -0.8% | u | u
Cn1cccc1/C=C1\SC(=S)N(NC(=O)c2cccc(Cl)c2)C1=O | 6.4 | -24.1% | -0.6% | 3.98µM* | u
COc1ccc(N2CCN(CC(O)COc3ccc(C(C)C)c(C)c3)CC2)cc1 (stereo not drawn) | x | x | 6.0% | u | -26.7%
Cn1nnc(NC(=O)c2cccs2)n1 | 4.4 | 9.5% | 8.8% | 2.0% | 1.5%
COc1cccc(Nc2nc3cc(C)ccc3nc2NS(=O)(=O)c2ccc(Cl)cc2)c1 | x | x | 4.7% | u | u
CCCOc1ccc(S(=O)(=O)NCCN2CCOCC2)c2ccccc12 | 0.1 | 3.2% | 3.2% | -8.6% | 1.2%
CCOc1ccc(NC(=O)c2c(NC(=O)c3ccccc3Br)sc3c2CCC(C)C3)cc1 (stereo not drawn) | x | x | u | 14.1µM* | -22.7%
COC(=O)c1nn(-c2ccc(OC)cc2)c(=O)c2c(N)sc(C)c12 | -52.0* | 35.5µM* | 3.2% | u | -27.0% | Tau TEM fibril=u;tau fibril sed=44.0*
Cc1nn(C(C)C(=O)N2CCN(c3ccc(F)cc3)CC2)c(=O)c2c1sc1ccccc12 (stereo not drawn) | x | x | -13.8% | 4.4% | -0.9%
O=C1C2=C(c3ccccc31)[N+](=O)[C@@H]1CCCC[C@@H]1N2[O-] | -45.2* | 56.2µM* | u | u | -18.1%
CN(C)c1ccc(N2C(=O)CSC2=S)cc1 | -6.6 | -35.3% | u | 4.47µM* | u | tau fibril sed=11.0
COc1ccc(C2=CSC3=C(C(=O)c4cccc(S(=O)(=O)N(C)C)c4)CCN23)cc1 | 2.6 | 0.9% | u | 25.1µM* | u
Cc1ccc(NC(=O)Nc2cccc([N+](=O)[O-])c2)cc1F | -6.5 | 79.4µM* | u | u | 5.62µM*[quencher]
